Measurements published in PubChem BioAssay AID431 (Sanford-Burnham Center for Chemical Genomics, 2006).
Out of some 63,000 compounds screened, about 1,100 (1.7%) were called active. The entries come from a sample that favours actives as a whole. Entries with a potency or affinity are not part of this list. A number with no mark means an inactive call.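 Rule for the calls: active = compounds whose percent cytotoxicity in the single-dose primary screen, scaled between solvent and toxic-drug controls, exceeds 50; inactive = the rest.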

Assay: cytotoxicity in KRAS-transformed pancreatic duct cells, primary screen, cell-based, fluorescence, HTS (AID 431);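 note: 0% = DMSO solvent wells and 100% = doxorubicin-treated wells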
Settings: HPDE-C7K KRASV12 cells, Alamar Blue viability, 48 h; at 10 µM; stronger effect = higher value

Row | Structure (SMILES) | cytotoxicity
1 | CCOC(=O)c1ccccc1NC(=O)c1ccccc1SC | 21.6%
2 | Cc1cccc(N2CCN(C(=O)c3cn(C)c(=O)c4c3c3ccccc3n4C)CC2)c1C | 88.5% (active)
3 | COc1ccccc1-c1cc(C(F)(F)F)nc(S(=O)(=O)CCCC(=O)NC(C)C)n1 | -3.9%
4 | Cn1c(-c2ccc(F)cc2)cnc1SCC(=O)N1CCCCC1 | -5.4%
5 | O=C(Nc1ccc2c(c1)OCO2)C(c1ccc(Cl)cc1)N1CCC2(CC1)OCCO2 (centres undefined) | 5.8%
6 | CCOc1cc(N2CCOCC2)c(OCC)cc1NC(=O)COc1cccc2cccnc12 | 51% (active)
7 | Cc1oc2c(CN3CCOCC3)c(O)ccc2c(=O)c1-c1ccccc1 | -12.9%
8 | CSCCOC(=O)c1[nH]c2c(c1C)C(=O)CC(c1ccco1)C2 (centres undefined) | 59.3% (active)
9 | CCCCn1c(SCC(=O)Nc2nc(C)cs2)nnc1-c1cccnc1 | 2.9%
10 | COCCCNc1nc2c(c(=O)[nH]c(=O)n2C)n1CCCc1ccccc1 | -3.8%
11 | Cn1c(=O)oc2cc(S(=O)(=O)NCCc3ccccc3)ccc21 | -10.4%
12 | c1ccc(-c2ccc(-n3ccnc3)cc2)cc1 | 2.4%
13 | COc1cc(C2=NOC(C(=O)NCc3ccc(F)cc3)C2)cc(OC)c1OC (centres undefined) | 55.1% (active)
14 | Cn1nnnc1SCCNCc1cccc2ccccc12 | -3%
15 | COC(=O)c1c(F)c(F)c(N2CCOCC2)c(F)c1F | -3.4%
16 | Oc1cccc2ccc(Nc3ccccn3)nc12 | 124% (active)
17 | O=C1Nc2ccccc2C12OCC(COc1ccc(Cl)cc1)O2 (centres undefined) | 36.3%
18 | c1ccc(Sc2nc(N3CCCCC3)nc(N3CCCCC3)n2)nc1 | -16.3%
19 | CCOC(=O)C1CCN(c2cc(=O)n(Cc3ccc(F)cc3)c(=O)[nH]2)CC1 | -12.8%
20 | Cc1csc2nc3ccccc3c(=O)n12 | 2.6%
21 | CCOc1ccc(C2CC(c3ccc(F)cc3)n3ncnc3N2)cc1 (centres undefined) | 3.1%
22 | CN(C1CCCCC1)S(=O)(=O)c1ccc(-n2cnnn2)cc1 | -13.1%
23 | CC1CCCN(S(=O)(=O)c2cccc(-c3cn4cccnc4n3)c2)C1 (centres undefined) | -3%
24 | COc1cc(C2Nc3cc(Cl)c(S(N)(=O)=O)cc3S(=O)(=O)N2)cc(OC)c1OC (centres undefined) | -17.3%
25 | COc1ccc(C(NC(C)=O)c2ccc3cccnc3c2O)c(OC)c1 (centres undefined) | -6.2%
26 | Brc1ccc(-c2nnc(-c3ccccc3Br)o2)cc1 | -2.3%
27 | O=C(Cn1cccc1)Nc1ccc(F)cc1F | 1%
28 | CC1(C)Cc2c(sc3c2c(=N)n(Cc2ccco2)c(=O)n3CC(=O)Nc2ccccc2)CO1 | 8.6%
29 | O=C(CSc1nc2ccccc2s1)Nc1ncccn1 | -2%
